Reference: PubChem BioAssay (NCATS)
Inconclusive results are not listed. Active and inactive are the calls of the source. Calls follow the shape of the dose curve; as a rule, active = well fitted inhibition curve with a large enough effect; inconclusive = small, poorly fitted or top-dose-only effect; inactive = no such curve, though single readings can be large or run the other way. Starred links: 1 amine or outer side, 2 acyl side, 3 side chain; linkers in the order of their positions; H or OH if unused. Positions of bridges follow the written chain, without caps; N, C: chain ends. Non-standard residues stand in square brackets, D forms with d. Residues, ends and D or L forms follow the SMILES beside them. Chains are numbered I, II in the order given. Actinocin(9to1) = Cc1c2oc3c(C)ccc(C(=O)[*:1])c3nc-2c(C(=O)[*:2])c(N)c1=O; NMeV = CN[CH](C(=O)O)C(C)C; Sar = CNCC(=O)O
Potency is read from the fitted curve at half-maximal effect.

Experiment: BET inhibitor-based combinations targeting novel dependencies in MECOM-rearranged (r) AML: OCI-AML3 cell line (AID 2202232); also: nearly all actives have a fitted effect of over 35% in size
Conditions: CellTiter-Glo luminescence, 48 h; Potency: OCI-AML3 viability; series mostly up to 46 µM
In short: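 Cells were plated at 500 per well and exposed to an 11-point dose series of each drug for 48 hr. Viability was measured by CellTiter-Glo luminescence, normalized to DMSO and empty-well controls, and summarized as AUC and per-cell-line Z-AUC.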
In the case of Clc1ccc(-c2nc3sccn3c2/C=N/OCc2ccc(Cl)c(Cl)c2)cc1, the Potency is reported as “inactive”. For COc1ccc(-c2ccc3c(N4CCOC[C@@H]4C)nc(N4CCOC[C@@H]4C)nc3n2)cc1CO, the Potency was 0.148 µM (active). For CCCN(CCC)C(=O)C1=Cc2ccc(-c3ccc(C(=O)N4CCCC4)cc3)cc2N=C(N)C1, the Potency was 16.6 µM (active). For CC(C)(O)C1CCC(Nc2ccc3ncc(-c4cccc(C(F)(F)F)c4)n3n2)CC1 (stereo not given), the Potency was 11.8 µM (active). For COc1ccc2[nH]c3c(c2c1)CCN[C@]31CS[C@@H]2c3c(OC(C)=O)c(C)c4c(c3[C@H](COC1=O)N1[C@@H]2[C@H]2c3c(cc(C)c(OC)c3O)C[C@@H]([C@@H]1O)N2C)OCO4, the Potency was 0.0034 µM (active). For COC(=O)Nc1nc2ccc(C(=O)c3ccccc3)cc2[nH]1, the Potency was 0.59 µM (active). In the case of COc1cc(C(N)=O)ccc1NC(=O)[C@@H]1N[C@@H](CC(C)(C)C)[C@@]2(C(=O)Nc3cc(Cl)ccc32)[C@H]1c1cccc(Cl)c1F, the Potency is reported as 0.934 µM (active). With CCOC(=O)c1c(CSc2ccccc2)n(C)c2cc(Br)c(O)c(CN(C)C)c12 the Potency was 11.8 µM (active). For CC/C(=C(/c1ccc(O)cc1)c1ccc(OCCNC)cc1)c1ccccc1, the Potency was 14.8 µM (active). For COc1ccc2c(c1)c(C1=C(c3c[nH]c4ccccc34)C(=O)NC1=O)cn2CCCN(C)C, the Potency was 20.9 µM (active). For CC(C)(C)C[C@H]1N[C@@H](C(=O)NC2CCC(O)CC2)[C@H](c2cccc(Cl)c2F)[C@@]12C(=O)Nc1cc(Cl)ccc12 (stereo not given in full), the Potency was 4.17 µM (active). With COc1cc(C(=O)NC(N)=Nc2ccc(C)c(NC(=O)c3ccc(-c4ccccc4)cc3)c2)cc(OC)c1OC the Potency was 18.6 µM (active). With Cc1cc2cc(Oc3ccnc(Nc4cccc(CS(=O)(=O)NCCN(C)C)c4)n3)ccc2[nH]1 the Potency was 20.9 µM (active). With C[C@@H](O)[C@@H]1NC(=O)[C@H](CCCCN)NC(=O)[C@@H](Cc2c[nH]c3ccccc23)NC(=O)[C@H](Cc2ccccc2)NC(=O)[C@@H](NC(=O)[C@H](N)Cc2ccccc2)CSSC[C@@H](C(=O)N[C@H](CO)[C@@H](C)O)NC1=O the Potency was “inactive”. In the case of CC1(C)CCC2(CC1)N[C@@H](C(=O)N[C@@H]1CC[C@@H](C(N)=O)OC1)[C@H](c1ccnc(Cl)c1F)[C@]21C(=O)Nc2cc(Cl)ccc21, the Potency is reported as 0.715 µM (active). For CN1C(=O)[C@@H](NC(=O)c2n[nH]c(Cc3ccccc3)n2)COc2ccccc21, the Potency was “inactive”. For CC(C)(O)CC[C@@H](O)[C@](C)(O)[C@H]1CC[C@@]2(O)C3=CC(=O)[C@@H]4C[C@@H](O)[C@@H](O)C[C@]4(C)[C@H]3CC[C@]12C, the Potency was “inactive”. With N#Cc1ccc(-c2c(-c3ncn[nH]3)sc(N3CCOCC3)c2C#N)c(F)c1 the Potency was 5.9 µM (active). With CC(C)C[C@H](NC(=O)c1cc2ccccc2s1)C(=O)N1CCN(C(=O)[C@H](CO)NS(=O)(=O)c2ccc(Cl)cc2Cl)CC1 the Potency was 18.6 µM (active). In the case of CNc1nc(-c2ccc3c(N)n[nH]c3c2)cc(N2C[C@@H](C(=O)NC3CCCCC3)CC[C@H]2C)n1, the Potency is reported as 5.9 µM (active). For OC1CCC(Oc2cccc3cnc(Nc4ccc5nc[nH]c5c4)nc23)CC1 (stereo not given), the Potency was 1.48 µM (active). In the case of Cc1cc(C)c(CNC(=O)c2cc(-c3ccc(N4CCN(C)CC4)nc3)cc3c2c(C)cn3C(C)C)c(=O)[nH]1, the Potency is reported as 18.6 µM (active). For CCc1ccc2nc(Nc3cc(Cc4ccccc4)nc(NC4CCC(O)CC4)n3)sc2c1 (stereo not given), the Potency was 18.6 µM (active). With C[C@]12CCCN1CC1=NNC(=O)c3cc(F)cc4[nH]c2c1c34 the Potency was 20.9 µM (active). With N#Cc1c(N)nc(N)nc1N[C@H](c1nc2c(F)ccc(Cl)c2c(=O)n1-c1cccnc1)C1CC1 the Potency was 6.61 µM (active). In the case of Cc1ccc(-c2nn(C(C)(C)CNC(=O)c3ccncc3)c3ncnc(N)c23)cc1, the Potency is reported as 16.6 µM (active). With CC(C)Oc1ccc(-c2nn([C@@H](C)c3oc4ccc(F)cc4c(=O)c3-c3cccc(F)c3)c3ncnc(N)c23)cc1F the Potency was 11.8 µM (active). With Cc1c(-c2c(-c3ccc(F)o3)sc3ncnc(O[C@@H](Cc4ccccc4OCc4ccnn4CC(F)(F)F)C(=O)O)c23)ccc(OCCN2CCN(C)CC2)c1Cl the Potency was 0.296 µM (active). For CC(C)n1c(/C=C/[C@H](O)C[C@H](O)CC(=O)O)c(-c2ccc(F)cc2)c2ccccc21, the Potency was 3.32 µM (active). In the case of Cc1c2oc3c(C)ccc(C(=O)NC4C(=O)NC(C(C)C)C(=O)N5CCCC5C(=O)N(C)CC(=O)N(C)C(C(C)C)C(=O)OC4C)c3nc-2c(C(=O)NC2C(=O)NC(C(C)C)C(=O)N3CCCC3C(=O)N(C)CC(=O)N(C)C(C(C)C)C(=O)OC2C)c(N)c1=O (stereo not given) (I: TVP[Sar][NMeV] / II: TVP[Sar][NMeV]; ester I:1-I:C, II:1-II:C; linker I:N-II:N via Actinocin(9to1); configuration not given here), the Potency is reported as 0.0032 µM (active).
